Screen size: about 1,500 compounds; about 100 (6.7%) were called active. Roughly 7% stayed inconclusive and do not appear here. Calls come from the whole dose curve; as a rule, active = well fitted inhibition curve with a large enough effect; inconclusive = small, poorly fitted or top-dose-only effect, or effect the other way; inactive = flat fitted curve, though single readings scatter. The list comes from a sample in which actives are over-represented; it also holds similar structures and randomly drawn compounds.
What follows are molecules tested against Runt-related transcription factor 1 (Homo sapiens) + Core-binding factor subunit beta (Homo sapiens) (UniProt Q01196+Q13951) (assay: qHTS Assay for Compounds Blocking the Interaction Between CBF-beta and RUNX1 for the Treatment of Acute Myeloid Leukemia: Hit Validation). Details: AlphaScreen CBFb-His/RUNX1-biotin binding; series mostly up to 59.8 µM; activity, negative = inhibition: at the top concentration.
Procedure, shortened: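 AlphaScreen proximity assay: His-tagged CBF-beta and biotinylated RUNX1 (30 nM each) preincubated 20 min, then compound 15 min, then nickel and streptavidin beads 90 min, all at room temperature; signal read at […]em 440 nm.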
% is set by controls: 0 for no effect and ±100 for the full control effect; potency is the fitted concentration of half-maximal effect.
Note: nearly all actives have a fitted effect of over 60% in size.

Sequence of Runt-related transcription factor 1 (Homo sapiens) + Core-binding factor subunit beta (Homo sapiens) (Q01196 whole entry, looked up): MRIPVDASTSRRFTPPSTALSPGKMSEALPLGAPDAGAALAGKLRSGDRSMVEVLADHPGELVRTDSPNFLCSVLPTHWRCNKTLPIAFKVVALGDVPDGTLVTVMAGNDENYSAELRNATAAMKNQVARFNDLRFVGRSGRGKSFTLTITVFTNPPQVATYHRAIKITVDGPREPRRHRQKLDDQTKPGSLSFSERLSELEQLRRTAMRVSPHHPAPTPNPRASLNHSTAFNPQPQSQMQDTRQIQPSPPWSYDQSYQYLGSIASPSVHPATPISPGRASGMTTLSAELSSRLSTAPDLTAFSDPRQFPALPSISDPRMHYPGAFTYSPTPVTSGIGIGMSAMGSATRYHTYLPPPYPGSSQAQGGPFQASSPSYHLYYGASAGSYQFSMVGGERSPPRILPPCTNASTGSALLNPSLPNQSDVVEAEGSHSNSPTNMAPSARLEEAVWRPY
Sequence of Runt-related transcription factor 1 (Homo sapiens) + Core-binding factor subunit beta (Homo sapiens) (Q13951 whole entry, looked up): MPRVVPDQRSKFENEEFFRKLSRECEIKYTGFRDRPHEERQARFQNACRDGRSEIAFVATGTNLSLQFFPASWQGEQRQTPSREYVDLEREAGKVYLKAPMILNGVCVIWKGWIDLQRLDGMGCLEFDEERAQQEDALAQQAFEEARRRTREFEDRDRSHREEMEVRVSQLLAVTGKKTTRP

| SMILES | activity, negative = inhibition | Potency |
| --- | --- | --- |
| CCOC(=O)N1CCC(NS(=O)(=O)c2ccc(C)c(Cl)c2)CC1 | -2.28% (inactive) |  |
| Cc1cccc(C)c1NC(=S)N(CCN(C)C)C(C)c1ccccn1 (centres undefined) |  | 4.86 µM (active) |
| N#Cc1cnn(-c2ccccc2)c1NC(=O)CN1CCOCC1 | 0.441% (inactive) |  |
| COc1ccc(/C=N/NC(=O)c2ccc3nc[nH]c3c2)cc1OC | -0.42% (inactive) |  |
| CC1=CC(=O)CC(C)(C)C1(O)/C=C/C(C)=C/C(=O)O (centres undefined) | -3.77% (inactive) |  |
| Cc1ccc(C(=O)/C=C/N(C)C)cn1 | -6.06% (inactive) |  |
| COCCn1c(-c2ccc(Cl)cc2)nc2oc3cc(OC)ccc3c(=O)c2c1=O | -1.81% (inactive) |  |
| O=C(Oc1ccc2c(c1)O/C(=C\c1ccncc1)C2=O)c1cccs1 | -8.69% (inactive) |  |
| Cc1c(Cl)cccc1NC(=S)N(CCN(C)C)C(C)c1ccccn1 (centres undefined) |  | 4.34 µM (active) |
| COc1ccc(-n2c(=S)[nH]c(=O)c3cccnc32)cc1 | -1.85% (inactive) |  |
| CC(C)(C)c1ccc(CCC2OCC(C[N+]3(C)CCOCC3)O2)cc1 (centres undefined) | -2.73% (inactive) |  |
| c1ccc(-c2ccc(-c3ccccn3)s2)nc1 | 3.74% (inactive) |  |
| Cc1cccc(NC(=S)N(CCN(C)C)C(C)c2ccccn2)c1 (centres undefined) |  | 6.87 µM (active) |
| Cc1nn2c(NCCOCCO)c3c(nc2c1-c1ccccc1)CCC3 | -12.7% (inactive) |  |
| COc1cccc(C2Oc3ccccc3C3CC(c4cccs4)=NN32)c1 (centres undefined) | 4.22% (inactive) |  |
| CSc1ccc(NC(=O)Nc2cc(C)ccn2)cc1 | -4.53% (inactive) |  |
| Nc1nc(CCl)nc(Nc2ccc3ccccc3c2)n1 | 3.21% (inactive) |  |
| O=S(=O)(Nc1cccc(CCc2ccccn2)c1)c1cc(Cl)ccc1Cl | -7.59% (inactive) |  |
| Cc1cccc(C)c1NC(=S)N1CC(C)OC(C)C1 (centres undefined) | -4.3% (inactive) |  |
| Brc1ccc(C2Nc3cccc4cccc(c34)N2)o1 |  | 14.1 µM (active) |
| O=C(O[C@@H]1OC2COC(=O)c3cc(O)c(O)c(O)c3-c3c(cc(O)c(O)c3O)C(=O)O[C@@H]([C@H]1O)[C@@H]2O)c1cc(O)c(O)c(O)c1 |  | 0.224 µM (active) |
| O=C(COc1ccc([N+](=O)[O-])cc1Cl)N1CCOCC1 | 2.71% (inactive) |  |
| CNC(=O)Nc1cc(NC(=O)NC)cc(C(F)(F)F)c1 | -3.15% (inactive) |  |
| COC(=O)Cc1[nH]c(=O)[nH]c1C(=O)OC | -2.87% (inactive) |  |
| O=C(O)c1cc2ccccc2cc1Nc1ccccc1 | -13.1% (inactive) |  |
| Cc1ccnn1CC(=O)N/N=C/c1cn[nH]c1-c1ccc(F)cc1 | -5.89% (inactive) |  |
| CN(C)C(=O)CSc1nnc(NC(=O)CCc2ccccc2)s1 | 5.1% (inactive) |  |
| COc1ccc(/C=N/NC(=S)Nc2cc(C(F)(F)F)ccc2Cl)cc1 | 10.6% (inactive) |  |
| S=C(N/N=C/c1cccc2ccccc12)Nc1cccc(Cl)c1 | -12.9% (inactive) |  |
